Assay outcomes: PubChem BioAssay, National Center for Advancing Translational Sciences (NCATS)
Cruzain Triton: cruzain (T. cruzi) inhibition with detergent. Potency, µM, without a hit: max response, negative = inhibition, actives largely listed as inhibitors. purified cruzain, Z-FR-AMC fluorescence, 0.01% Triton. actives 0.43% (n = 200,000);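 note: potency is the fitted concentration of half-maximal effect; plate controls were neutral wells for no effect and buffer without enzyme for full effect; nearly all actives have a fitted effect of over 40% in size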
Target sequence (P25779 123-467 limits assumed): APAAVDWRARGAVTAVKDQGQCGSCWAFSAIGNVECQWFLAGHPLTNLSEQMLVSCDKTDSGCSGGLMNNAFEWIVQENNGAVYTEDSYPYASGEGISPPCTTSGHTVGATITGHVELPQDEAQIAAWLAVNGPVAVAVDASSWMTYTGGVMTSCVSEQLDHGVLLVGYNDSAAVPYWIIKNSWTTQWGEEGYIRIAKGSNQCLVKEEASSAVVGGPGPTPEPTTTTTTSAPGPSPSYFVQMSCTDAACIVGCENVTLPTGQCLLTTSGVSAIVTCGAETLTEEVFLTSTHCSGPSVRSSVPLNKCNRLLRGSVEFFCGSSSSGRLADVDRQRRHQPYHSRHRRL
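Enzyme 1.5 nM, Z-FR-AMC 2 uM, NaOAc 100 mM pH 5.5, DTT 5 mM, Triton X-100 0.01%; 15 min RT compound preincubation; kinetic ex360/em450, 60 s delta.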
Cruzain inh noDet: cruzain (T. cruzi) inhibition without detergent | P25779 | purified cruzain, Z-FR-AMC fluorescence, no detergent | Potency, µM, for inactives: max response, negative = inhibition, usual class: inhibitors | actives 2.3% (n = 200,000);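 note: potency is the fitted concentration of half-maximal effect; plate controls were enzyme without inhibitor for no effect and buffer without enzyme for full effect; nearly all actives have a fitted effect of over 40% in size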
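Purified cruzain at 1.5 nM, pre-incubated 15 min with compound at room temperature in 100 mM sodium acetate pH 5.5, 5 mM DTT, 0.00005% Triton X-100. Reaction started with 2 uM Z-FR-AMC; AMC fluorescence increase over 60 s gives rate.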
NS1 inh: inhibitors of influenza NS1 protein function. AID 2326. actives 0.4% (n = 270,000). Potency, µM (highest dose often 46.1 µM), inactives show at the top dose activity, positive = more growth; calls by dose curve; note: potency is the fitted concentration of half-maximal effect; actives are rising curves; nearly all actives have a fitted effect of over 50% in size
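In this qHTS, NS1 from influenza A is expressed in budding yeast, where it slows growth. Cells are switched from glucose to 2% galactose medium (pH 6.0, -URA), treated with compound, and growth recovery is read at OD600.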
Flu NS1 inh: influenza NS1 function inhibition validation; influenza NS1 function cell assay, 15-point titration; activity change, negative = inhibition, % at 32.9 µM; AID 492980; 1,400 tested, under 10 active; shares compounds with NS1 inh; calls by dose curve; note: 0% is about no effect
Flu PR8 replic: reduces influenza A/PR/8/34 replication in MDCK cells; shares compounds with NS1 inh; virus titer (log TCID50), log10 TCID50 at 5 µM; AID 504647; MDCK infected influenza A/PR/8/34, virus titer TCID50; active compounds read low; actives 30% (n = 95); call rule not given here
Starred values were filed as active, the others as inactive; ? = inconclusive; . = not tested or not shown. The sample as a whole holds a higher share of hits than the screen did. Unless noted, calls come from the whole dose curve; as a rule, active = well fitted curve in the direction sought with a large enough effect; inconclusive = small, poorly fitted or top-dose-only effect, or another doubt; inactive = no such curve, though single readings can be large; an effect the other way counts as inactive or inconclusive.

SMILES	Cruzain Triton	Cruzain inh noDet	NS1 inh	Flu NS1 inh	others
Cc1n[nH]c(C)c1S(=O)(=O)N1CCCC(C(=O)Nc2ccc3c(c2)OCCO3)C1 (stereo unspecified)	1.7%	-12.5%	3.0%	.
CC1(C)CC(=O)C=C(Nc2ccc([N+](=O)[O-])cc2)C1	.	.	16.5%	.
COc1ccccc1Nc1nc(N)nc(CSC(=S)N2CC(C)CC(C)C2)n1 (stereo unspecified)	0.9%	-4.3%	10µM*	?
COc1ccc(Cc2nc3ccc(C(=O)NCc4cc(C)no4)cc3o2)cc1	.	.	2.8%	.
CC1=C(C(=O)OC(C)C)C(/C=C/c2ccccc2)NC(=O)N1 (stereo unspecified)	1.0%	?	-4.8%	.
Clc1ccc(Cn2ncc3c(NCc4ccccc4)ncnc32)cc1	-4.7%	4.6%	-3.8%	.
N#CCC(=O)NN=C1CCCCCCCCCCC1	2.8%	-5.9%	1.78µM*	4.0
CNC(=O)COC(=O)/C=C/c1c(C)nn(-c2ccccc2)c1C	0.0%	-5.1%	-5.1%	.
O=C(CSCc1ccc(F)cc1)N1CCc2c([nH]c3ccccc23)C1c1ccccc1 (stereo unspecified)	4.4%	-79.6%	.	.
CCN(CC)c1ccccc1	-0.9%	-5.6%	.	.
COc1ccccc1-c1nc2c3ccccc3nc(=S)n2[nH]1	.	.	0.7%	.
CCOC(=O)c1c(NC(=O)Cn2nc(C(=O)O)c3ccccc3c2=O)sc2c1CCC(C)C2 (stereo unspecified)	.	.	1.4%	.
C[C@@H](C(=O)Nc1ccc2ccccc2c1)[C@H]1C[C@]1(C)[C@H](NC(=O)c1cccnc1)c1ccccc1	-2.5%	7.6%	14.1µM*	-2.7	Flu PR8 replic=8
COc1cccc2c(=O)c(C(=O)NCc3cccs3)c[nH]c12	-3.9%	4.9%	1.41µM*	-4.1
C=CCn1c(SCC(=O)N(CC)CC)nc(O)cc1=O	1.3%	-7.0%	2.51µM*	1.5
Cc1cc(C)nc(OC(C(=O)O)C(OCCC(C)C)(c2ccccc2)c2ccccc2)n1 (stereo unspecified)	.	.	2.51µM*	20.2
CCc1ccccc1NC(=O)c1cc(-c2ccc(OC)cc2)on1	-0.1%	-4.5%	2.6%	.
Cc1ccc(S(=O)(=O)c2nc(-c3ccco3)oc2SCC(=O)c2ccc(Cl)cc2)cc1	-8.3%	?	.	.
CCn1c(SCC(=O)O)nnc1-c1cc2c(C)nn(-c3ccccc3)c2s1	-4.1%	?	?	8.0
COc1ccccc1NC(=O)CN(c1ccc(C)cc1)S(=O)(=O)c1c(C)n[nH]c1C	5.1%	?	?	-11.3
O=C(CNC(=O)c1ccco1)OCC(=O)c1ccc(Cl)cc1Cl	.	.	-6.1%	.
Cc1nc(NC(=O)c2ccccc2)sc1-c1csc(Nc2ccc(Cl)cc2)n1	6.6%	3.98µM*	5.01µM*	1.2
COc1cc2cc(CN(CCCO)S(=O)(=O)c3ccccc3)c(=O)[nH]c2cc1OC	-1.4%	19.6%	-3.8%	.
COc1ccc(NC(=O)C2=C(C)Nc3nc(SCc4ccccc4C)nn3C2c2ccc(Br)cc2)cc1 (stereo unspecified)	-1.3%	-10.0%	.	.
O=C(C[n+]1cc2ccccc2c2ccccc21)c1ccccc1	-9.3%	-22.7%	?	3.7
SMILES	Cruzain Triton	Cruzain inh noDet	NS1 inh	Flu NS1 inh	others
Cc1cccc(C)c1NC(=O)Cn1nnc(C(=O)NCc2ccc(F)cc2)c1N	-0.7%	-5.7%	.	.
Cc1ccc2[nH]c(=O)c(CN(CCCO)C(C)c3nnnn3Cc3ccco3)cc2c1 (stereo unspecified)	.	.	-4.2%	.
COc1ccc(CNC(=O)Cc2c(C)c3c(O)cc(C)cc3oc2=O)cc1	0.0%	-4.0%	.	.
CCOc1ccccc1OCC(O)CNC (stereo unspecified)	6.7%	-0.1%	-17.4%	.
CSc1ccc(/C=C/C(=O)c2ccc(NC(C)=O)cc2)cc1	-14.1%	?	-12.1%	.
Cc1ccc(C(=O)NCCSc2c(C)[nH]c3ccccc23)cc1[N+](=O)[O-]	-7.5%	-2.0%	-30.1%	.
COc1cccc(-n2c(SCC(=O)c3ccccc3)nc3c([nH]c4ccccc43)c2=O)c1	2.8%	2.0%	.	.
c1ccc(-n2cnc3ccccc32)nc1	.	.	-3.6%	.
COc1ccc(OC)c(NC(=O)C2CCCN(S(=O)(=O)c3cccc4cccnc34)C2)c1 (stereo unspecified)	3.2%	1.3%	-34.0%	.
CC(=O)Nc1ccc(Nc2ncnc3ccccc23)cc1	.	.	?	11.4	Flu PR8 replic=8.5
CS(=O)(=O)N(Cc1ccccc1)c1ccc(C(=O)Nc2cccc(Cl)c2)cc1	-7.1%	-14.3%	.	.
CCOC(=O)C1=C(C)N(CCCCCC(=O)O)C(=O)NC1c1ccccc1Cl (stereo unspecified)	-1.5%	1.2%	?	13.7
COc1ccccc1NC(=O)c1ccc(Br)o1	0.2%	-8.2%	-36.4%	.
